Data: PubChem BioAssay

Assay: growth suppression of yeast trafficking mutant, preliminary HTS, modulators of trafficking downstream of Golgi apparatus project, 1536-format plate, OD 615 nm (AID 637)
Settings: yeast transport mutant growth, absorbance 615 nm, 18 h; active compounds read high; in the data active = inhibition above about 30%; inactive = the rest

inhibition, inactive:
CCOC(=O)c1cc(NC(=O)SCC(=O)O)c(C)nc1C -1.64%
Clc1c(CSc2nc3ccccc3o2)nc2sccn12 2.95%
O=C(CCn1[nH]c(=O)c2ccccc2c1=O)NCCO -7.27%
CC12CCC(C(=O)N3CCN(C(=O)C45CCC(C)(C(=O)O4)C5(C)C)CC3)(OC1=O)C2(C)C -7.64%
COc1cccc(C2C(C(=O)c3cccs3)=C(O)C(=O)N2CCCn2ccnc2)c1OC (stereo not given) 3.09%
Cc1ccc(S(=O)(=O)N(CC(=O)N2CCC(C(N)=O)CC2)Cc2ccc(F)cc2)cc1 -3.45%
COc1ccc(N2CCN(C(=O)CSc3ccccc3)CC2)cc1 -2.18%
COc1ccccc1N1CCN(C(=O)C2CCN(S(=O)(=O)c3ccc(F)cc3)CC2)CC1 8.55%
COCCN1C=C(C(=O)OC)C(c2cc3c(cc2Br)OCO3)C(C(=O)OC)=C1 -1.09%
CC1=C(C(N)=O)C(c2ccccn2)n2nc(SCc3ccccc3)nc2N1 (stereo not given) -5.64%
O=C(/C=C/N1CCOCC1)c1ccc(-c2ccccc2)cc1 -2%
CCOc1ccc(NS(=O)(=O)c2cc(Cl)ccc2OC)cc1 -5.09%
COc1ccc(NC(=O)CC2CCCCC2)cc1OC -1.09%
Cc1oc(-c2cccc(Cl)c2)nc1CN1CCC(C(=O)N2CCN(c3ccccc3F)CC2)CC1 -3.28%
O=C(Nc1ccc2c(c1)OCCO2)C1CCN(C(=O)c2ccc(F)cc2)CC1 -4.55%
CCOC(=O)Nc1c(O)ccc2oc(C)c(-c3ccccc3)c12 15.3%
O=C(CCNS(=O)(=O)c1cccs1)Nc1ccccc1F 0.55%
CCOC(=O)N1CCN(C(=O)CN(C2CCCCC2)S(=O)(=O)c2ccc(F)cc2)CC1 -4.36%
O=C(COc1ccc(F)cc1)Nc1ccc(-n2cnnn2)cc1 -1.27%
O=C(Cn1c(=O)sc2ccccc21)NCCOc1ccccc1F -6.23%
O=C(c1ccco1)c1nnn(Cc2ccccc2)c1-c1ccccc1 -4.73%
O=C(Nc1ncc(Cc2ccccc2)s1)C1CCCO1 (stereo not given) -9.34%
CC1=C(C(=O)OC2CCCCCC2)C(c2ccc(C)o2)C2=C(CCCC2=O)N1 (stereo not given) 2.38%
CC12CN3CCN(CC(C3)C1(O)CN1CCCCC1)C2 (stereo not given) -0.18%
CCn1c(C(C#N)/C(=N\S(=O)(=O)c2cccs2)c2ccccc2)nc2ccccc21 (stereo not given) -1.15%
CCOC(=O)N1CCN(C(=O)c2cnn(-c3ccccc3)c2NC(=O)c2ccccc2F)CC1 -0.73%
O=C(CCC(=O)OCC(=O)c1ccccc1)NC1CCCCC1 -5.82%
O=C(Nc1nc2c(s1)CCCC2)C1COc2ccccc2O1 (stereo not given) -5.25%
CCN(CC)S(=O)(=O)c1ccc2c(c1)nc(SCn1nnc3ccccc3c1=O)n2CC -2.36%
Cc1ccc(N2C(=O)c3oc4ccccc4c(=O)c3C2c2cccc(O)c2)nc1 (stereo not given) 2.17%
COc1cc(C(=O)NCCc2ccc3c(c2)OCCO3)ccc1OCC(=O)N1CCOCC1 -6.55%
O=C(CN1CCN(Cc2ccccc2)CC1)NCC1COc2ccccc2O1 (stereo not given) -4.73%
Cc1nonc1NC(=O)c1ccccc1Br -1.64%
Cc1cc(NC(=O)CSc2nc3c(c(-c4cccnc4)c2C#N)CCC3)no1 -3.09%
Cc1onc(-c2ccccc2)c1C(=O)NCc1cccnc1 3.09%
OC(CNCCc1ccccc1)c1ccccc1 (stereo not given) 2.36%
Cc1ccc(C)n1-c1ccc(N2CCOCC2)cc1 -3.33%
C#CCOC(=O)C1C2C=CC(C2)C1C(=O)O (stereo not given) 1.45%
Cc1ccc(C(=O)Nc2c(C(=O)N3CCOCC3)cnn2-c2ccccc2)cc1 -2.91%
Clc1cccc(-c2nnc(-c3ccccc3)o2)c1 0.82%
